Compound activity: PubChem BioAssay, National Center for Advancing Translational Sciences (NCATS)
Most compounds without a hit are left out; they make up all but 15% or so of the library.
DT40 TDP1 CPT – qHTS for Inhibitors of human tyrosyl-DNA phosphodiesterase 1 (TDP1): qHTS in cells in presence of CPT; chicken DT40 Tdp1-/-;hTDP1 cells + 20 nM CPT, ATP luminescence, 48 h; Potency, µM (series often up to 46.2 µM), for inactives: at the highest dose activity change, negative = growth inhibition, usual class: inhibitors; 420,000 tested, 12% active; further: nearly all actives have a fitted effect of over 55% in size
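Chicken DT40 Tdp1-/- cells complemented with human TDP1, 400 cells/well, exposed to compounds plus 20 nM camptothecin for at least 48 h at 37 C; viability read as ATP content by CellTiter-Glo luminescence.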
ELG1 repair inh – qHTS screen for small molecules that inhibit ELG1-dependent DNA repair in human embryonic kidney (HEK293T) cells expressing luciferase-tagged ELG1 | Potency, µM (highest dose often 46.1 µM), inactives show at the top dose activity change, negative = inhibition, usual class: inhibitors | AID 504467, 2011 | HEK293T ELG1-luciferase reporter, luminescence, 16 h; DNA damage induced by 5-fluorouridine | 330,000 tested, 2.3% active; further: nearly all actives have a fitted effect of over 55% in size
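5-Fluorouridine DNA damage + compound/DMSO, 2,000 cells/well, 16 h, 37 °C/5% CO2. ONE-Glo, 30 min RT, luminescence. Readout = decrease in reporter signal.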
Gal4-VP16 FLuc – VP16 counterscreen qHTS for inhibitors of ROR gamma transcriptional activity | Potency, µM (series often up to 53.6 µM), for the others: top-dose activity, negative = inhibition, hits mostly inhibitors | Drosophila S2 Gal4-VP16 UAS-luciferase, luminescence, 20 h | 310,000 tested, 3.5% active;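 further: Gal4-VP16 expression switched on by copper sulfate through the metallothionein promoter; nearly all actives have a fitted effect of over 50% in size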
12-LOX inh – Primary qHTS assay for inhibitors of human arachidonate 12S-lipoxygenase (ALOX12): Round 2; Polyunsaturated fatty acid lipoxygenase ALOX12 (Homo sapiens), P18054; purified 12hLO, xylenol orange hydroperoxide absorbance; Potency, µM (doses to about 108 µM), for the others: top-dose activity change, negative = inhibition, most hits filed as inhibitors; 580,000 tested, 1.1% active
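Purified human 12hLO at 150 nM in 25 mM Hepes, 0.01% Triton X-100, pH 7.0, preincubated 15 min at room temperature with compound. Reaction started with 40 uM arachidonic acid, 30 min at room temperature. Hydroperoxide measured by Fe-xylenol orange, 573/405 nm absorbance ratio.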
RORgamma inh – qHTS for inhibitors of ROR gamma transcriptional activity; Nuclear receptor ROR-gamma (Mus musculus), P51450; Drosophila S2 Gal4-RORgamma UAS-luciferase reporter, 20 h; Potency, µM (doses to about 53.6 µM), inactives show top-dose activity change, negative = inhibition, most hits filed as inhibitors; 310,000 tested, 5.4% active; AID 2551, 2010; further: nearly all actives have a fitted effect of over 60% in size
Target sequence (P51450 whole entry, looked up, the tested form may be a part): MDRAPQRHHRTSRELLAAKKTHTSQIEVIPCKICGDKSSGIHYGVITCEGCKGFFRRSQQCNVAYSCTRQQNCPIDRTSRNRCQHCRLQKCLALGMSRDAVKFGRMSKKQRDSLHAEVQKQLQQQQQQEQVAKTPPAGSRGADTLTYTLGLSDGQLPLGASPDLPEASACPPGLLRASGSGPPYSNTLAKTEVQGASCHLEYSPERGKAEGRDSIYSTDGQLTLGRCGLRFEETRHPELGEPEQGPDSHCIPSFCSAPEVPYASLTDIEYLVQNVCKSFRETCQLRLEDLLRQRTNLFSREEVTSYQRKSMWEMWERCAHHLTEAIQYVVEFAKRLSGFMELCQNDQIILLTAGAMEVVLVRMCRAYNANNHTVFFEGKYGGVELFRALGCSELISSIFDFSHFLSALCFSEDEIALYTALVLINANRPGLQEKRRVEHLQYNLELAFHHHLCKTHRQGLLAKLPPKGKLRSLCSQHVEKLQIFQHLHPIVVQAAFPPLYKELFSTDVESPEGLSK
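A Gal4/UAS one-hybrid system in insect cells: metallothionein-promoter Gal4–ROR gamma fusion plus Photinus luciferase reporter. Copper sulfate 700 uM final, 20 hr ambient incubation, luminescent detection after 10 min with reagent.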
TDP1 cell noCPT – qHTS for Inhibitors of human tyrosyl-DNA phosphodiesterase 1 (TDP1): qHTS in cells in absence of CPT | 420,000 tested, 15% active | Potency, µM (doses to about 46.2 µM), for the others: top-dose activity change, negative = growth inhibition, most hits filed as inhibitors | DT40 Tdp1-/- hTDP1 cells, no CPT, ATP luminescence, 48 h; further: nearly all actives have a fitted effect of over 55% in size
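No-CPT arm: Tdp1-/-;hTDP1 DT40 cells (400/well) plus compounds, incubated ≥48 hr at 37 °C. Readout CellTiter-Glo luminescence.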
Numbers without * were called inactive; ? = inconclusive; . = not tested or not shown; [ ] = another dose, or the depositor's remark. The call rests on the fitted dose curve; in most records, active means well fitted curve in the direction sought with a large enough effect; inconclusive means small, poorly fitted or top-dose-only effect, or another doubt; inactive means no such curve, though single readings can be large; an effect the other way counts as inactive or inconclusive. On the % scale 0 is the no-effect control and ±100 the full control effect; potency means the concentration at half of the fitted maximal effect.

SMILES | DT40 TDP1 CPT | ELG1 repair inh | Gal4-VP16 FLuc | 12-LOX inh | RORgamma inh | TDP1 cell noCPT
O=C(Cn1ccccc1=O)N1CCC(N2CCSCC2)CC1 | . | . | . | -2% | . | .
CCCCCn1c(CN2CCN(c3cccc(Cl)c3)CC2)nc2c1c(=O)n(C)c(=O)n2C | 16µM* | ? | ? | -9% | 16% | 21µM*
O=C(CN1C(=O)CNC1=O)NCc1cccnc1Oc1ccccc1F | . | . | . | 9% | . | .
O=C(c1c[nH]c(C(=O)C(Cl)(Cl)Cl)c1)c1ccc(F)cc1Cl | ? | -15% | ? | -4% | ? | 13µM*
COCc1cn(C[C@H]2C[C@@H](NC(=O)c3cc(C)n(C)n3)[C@H](O)[C@@H]2O)nn1 | . | . | . | 62% | . | .
N#CC(C#N)=C1C=CC=CN1/C(=C\c1ccco1)C(=O)c1ccc(-c2ccccc2)cc1 | 0.92µM* | ? | 3.2µM* | ? | 4µM* | 0.58µM*
CC1=NN(C(=O)c2ccco2)C(O)(c2ccccc2)C1 (stereo not given) | 1µM* | -2% | 6.3µM* | 0% | 1.8µM* | 0.92µM*
O=C(NC1CC1)c1ccc2nnc(-c3ccc(F)cc3)n2c1 | . | . | . | 5%[12.5 µM] | . | .
O=C1N/C(=C\c2ccc(O)cc2)C(=O)c2ccccc21 | 3.2µM* | 15% | 10µM* | . | ? | 7.1µM*
COC(=O)c1ccccc1NC(=O)C1=C(C)C(=O)OC12CCCCCC2 | 18µM* | . | . | -11% | . | 16µM*
CCn1c(SCC(=O)Nc2ccnn2C2CCCC2)nnc1C1CC1 | . | . | . | 3% | . | .
CN(C)CC(O)c1ccc(C=Cc2ccc(Cl)cc2)cc1 (stereo not given) | 7.3µM* | . | . | ? | . | 7.3µM*
O=C(NC(=S)Nc1cccc2cnccc12)c1ccccc1 | ? | ? | ? | -4% | 10µM* | ?
CCOc1cc2c3c(c1)C(C)CC(C)(C)N3C(=O)C2=O (stereo not given) | ? | -6% | 1% | -13% | -1% | 18µM*
O=C1CC(c2ccccc2)N(Cc2ccncc2)CCCN(C(=O)CC2CCCC2)CCN1 (stereo not given) | . | . | . | 50% | . | .
CCc1ccc(CN(C(=O)c2cc(=O)c3ccc(C)cc3o2)C2CCS(=O)(=O)C2)cc1 (stereo not given) | 16µM* | . | . | -66% | . | ?
COc1ccc2[nH]cc(CCNc3ncnc4ccc(-c5ccc6c(c5)OCO6)cc34)c2c1 | ? | . | -2% | -23% | 33% | 16µM*
COc1ccc(N2CC(C(=O)NCC(F)F)NC2=O)cc1 (stereo not given) | . | . | . | 55%[176 µM] | . | .
COc1ccc(CNCCCSc2ncccn2)c(OC)c1 | -2% | -3% | 10% | -5% | -29% | ?
CNC(=S)N/N=C/c1ccc2c(c1)OCCO2 | -3% | ? | 0.63µM* | -12% | ? | -3%
C=C1C(=O)O[C@H]2[C@H]1CC/C(C)=C\CC[C@@]1(C)O[C@@H]21 | 2.4µM* | . | . | . | . | 2.7µM*
COC(=O)C1=C(C(=O)OC)SC2(S1)C(C(=O)OC)=C(C(=O)OC)SC1=C2c2cccc(C)c2NC1(C)C | 9.2µM* | 1% | ? | 0% | 5.6µM* | 23µM*
S=c1[nH]nc(C23CC4CC(CC(C4)C2)C3)n1Cc1ccco1 | ? | -2% | 11µM* | ? | 1.3µM* | ?
Cc1cc(C)c2c(N)c(-c3nnc(SCc4ccc(Cl)cc4)n3C)sc2n1 | -4% | -13% | -1% | 194% | 23% | ?
Cc1ccc(C(=O)Nc2nnc(-c3ccc(C(C)(C)C)cc3)s2)cc1 | ? | ? | 0% | -1% | -8% | ?
Cc1ccc(-n2c(SCC(=O)N3CCOCC3)nnc2-c2ccncc2)cc1 | -1% | -7% | 24% | 14% | -27% | 0%
